Measured values taken from PubChem BioAssay (NCI).
The panel holds about 83,000 compounds, 20% with a hit somewhere; the sample as a whole holds those more often.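 The endpoint reported here, percent growth, reads 100 for growth as untreated, 0 for no net growth and -100 for all cells dead.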 A number with no mark means an inactive call. Calls of active or inactive are those of the source. The calls were made as follows: active = growth percent below 10; inactive = the rest.

The compounds below were run on HL-60(TB) leukemia (assay: NCI-60 one-dose screen, 48 h (100 = growth as untreated, 0 = no growth, -100 = all killed)). Conditions: 10 µM unless noted.

Compound	growth
Cc1ccc(-c2cc(-c3ccccc3)[nH]c(=O)c2C#N)cc1	86.9%
C/C(=N\N=C1/C(=O)Nc2ccc(Cl)cc21)c1ccc2c(c1)Nc1ccccc1S2	8.43% (active)
O=C(NNC(=O)c1ccc(OCc2nc3ccc(Cl)cc3[nH]2)cc1)Nc1ccc(Cl)c(C(F)(F)F)c1	74.8%
CC(=O)OC[C@@]1(C)C2CC[C@]3(C)C(CC=C4C5CC(C)(C)CC[C@]5(C(=O)Nc5ccc(C)cc5)CC[C@]43C)[C@@]2(C)C[C@@H](OC(C)=O)[C@@H]1OC(C)=O (some centres undefined)	31.6%
CCCn1c(=O)c2[nH]c(-c3ccc(OCc4nc5ccc(F)cc5[nH]4)cc3)nc2n(CCC)c1=O	38.2%
CCCN(CCC)S(=O)(=O)c1ccc(C(=O)O)cc1.CCCN(CCC)S(=O)(=O)c1ccc(C(=O)O)cc1.[Cl][Pt+2][Cl].[NH2-].[NH2-]	-2.97% (active)
CCOC(=O)c1ccc(Nc2nc(NN)nc(-c3ccc(F)cc3)c2C#N)cc1	88%
COc1ccc2c(c1)C(Sc1ccc(F)cc1)c1c(nc(N)c(C#N)c1N)O2 (centres undefined)	84.9%
CC(C)(C)OC(=O)N1CCC2(CC1)Oc1ccccc1[C@H]1CC(c3ccc(Br)cc3)=NN12	64.1%
CN1C(=O)/C(=C/c2ccc3ncsc3c2)NC1=NC12CC3CC(CC(O)(C3)C1)C2	-16.6% (active)
COc1ccc(C(=O)COc2ccc(NC(=O)Nc3ccc(Cl)c(C(F)(F)F)c3)cc2)cc1	19%
Cc1ccc2nc(-c3ccc(-c4nnc(SCC(=O)Nc5ccc(Br)cc5)o4)cc3)[nH]c2c1	55.6%
COc1ccc(Nc2nc(N)n(Cc3cccc(Br)c3)n2)cc1	-11.4% (active)
COc1ccc(NC(=O)CSc2nnc(-c3ccc(-c4nc5ccccc5[nH]4)cc3)o2)cc1	43.5%
CN(C)CCn1c2ccccc2c2nc3ccc([N+](=O)[O-])cc3nc21	5.67% (active)
Cn1cc(-c2cc3nc(-c4c[nH]c5ccccc45)cc(N)n3n2)c2cc(Cl)ccc21	-24.8% (active)
O=c1oc2ccc(-c3ccc(F)cc3F)cc2c(=O)n1-c1ccc(F)c(Cl)c1	-40.3% (active)
Clc1ccc(-c2nc3c4c(-c5ccccc5)c(-c5ccccc5)n(Cc5ccccc5)c4ncn3n2)cc1	-27.7% (active)
Nc1nnc(-c2cncc(Br)c2)c(-c2c[nH]c3ccc(Cl)cc23)n1	64.3%
Cn1cc(-c2cc(N)n3nc(-c4c[nH]c5ccc(Cl)cc45)cc3n2)c2cc(Br)cnc21	-60.4% (active)

Compound	growth
CN(C)c1nc(NCCNS(=O)(=O)c2ccc(C(=O)/C=C/c3ccc(C(F)(F)F)cc3)cc2)nc(Nc2ccc(F)cc2)n1	-21.8% (active)
Cc1ccc(C2=NN(c3nc(-c4cc5ccccc5oc4=O)cs3)C(c3ccc(C)cc3)C2)cc1 (centres undefined)	91%
COCOc1cc2oc(C(=O)N[C@@H](Cc3ccccc3)C(O)C(=O)NCc3ccccc3)c(C)c(=O)c2cc1OCOC (some centres undefined)	96.5%
Cc1ccc(NC(=O)N/N=C/c2c[nH]c3ccccc23)c(C)c1	1.73% (active)
COc1ccc(NC(=O)Cn2c(/C=C/c3ccc([N+](=O)[O-])cc3)nc3ccccc3c2=O)cc1	112%
O=C(CSc1nnc(-c2ccc3nc(-c4ccc(Cl)cc4)[nH]c3c2)o1)Nc1ccc(Br)cc1	-22.3% (active)
COc1cc2oc(-c3cccc(NC(=O)[C@H](CC(N)=O)NC(=O)OC(C)(C)C)c3)cc(=O)c2c(OC)c1OC	67.2%
COc1ccc2[nH]c(=O)c(CSc3ccccc3Nc3nccc(-c4ccc(C(F)(F)F)cc4)n3)cc2c1	1.94% (active)
COc1ccc2c(c1)c(-c1cc(N)n3nc(-c4c[nH]c5ccccc45)cc3n1)cn2C	-32.4% (active)
O=C1/C(=C/c2cccc3c2OCO3)Cc2c(F)cc(Br)cc21	97.8%
CC1=C(C)C(=O)C(NCCN2CCOCC2)=C(Br)C1=O	-24.9% (active)
N#Cc1cc(-c2ccc3ncnc(N4CCc5cc(F)c(Cl)cc54)c3c2)cnc1N	36.1%
COc1ccc(-c2nc(Nc3ccccc3S(N)(=O)=O)c3ccccc3n2)cc1	88.5%
COc1ccc(N2N=C(c3ccc4c(c3)OCO4)CC2c2cccc(NC(=O)CCCNS(=O)(=O)c3ccc(F)cc3)c2)cc1 (centres undefined)	55.7%
COc1ccc(Cc2nn(CC(=O)N/N=C/c3ccc([N+](=O)[O-])cc3)c(=O)c3c(C)noc23)cc1	109%
C(=C\c1cc(/C=C/c2ccccc2)c2ccccc2n1)/c1ccccc1	2.48% (active)
COc1ccc(C(=O)/C=C/c2ccc(Cl)c(C(F)(F)F)c2)cc1S(N)(=O)=O	6.1% (active)
O=C(Nc1nc2ccccc2s1)c1ccc(Br)cc1	99.1%
CC(C)C1=C[C@@]23CC[C@@H]4[C@](C)(CCC[C@]4(C)C(=O)NCc4ccccc4)[C@H]2C[C@@H]1[C@H]1C(=O)OC(=O)[C@H]13	3.62% (active)
